PubChem BioAssay (NCI)
The panel holds about 83,000 compounds, 20% with a hit somewhere; the sample as a whole holds those more often.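 In brief: 96-well plates, 48 h treatment, single concentration, percent growth endpoint.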 Unmarked numbers belong to inactive results. Active and inactive are the calls of the source. The calls were made as follows: active = growth percent below 10; inactive = the rest.

Experiments:
Test in all cases: NCI-60 one-dose screen, 48 h (100 = growth as untreated, 0 = no growth, -100 = all killed)
Conditions in all cases: 10 µM unless noted
[1] = system: HCT-15 colon
[2] = system: HT29 colon
[3] = system: SNB-75 CNS
[4] = system: SNB-19 CNS
[5] = system: U251 CNS
[6] = system: PC-3 prostate
[7] = system: SK-MEL-5 melanoma
[8] = system: UACC-62 melanoma
[9] = system: LOX IMVI melanoma
[10] = system: SK-MEL-28 melanoma
[11] = system: SK-MEL-2 melanoma
[12] = system: SN12C renal
[13] = system: UO-31 renal
[14] = system: TK-10 renal
[15] = system: ACHN renal
[16] = system: CAKI-1 renal
[17] = system: CCRF-CEM leukemia
[18] = system: MOLT-4 leukemia
[19] = system: A498 renal

| Structure (SMILES) | growth [1] | growth [2] | growth [3] | growth [4] | growth [5] | growth [6] | growth [7] | growth [8] | growth [9] | growth [10] | growth [11] | growth [12] | growth [13] | growth [14] | growth [15] | growth [16] | growth [17] | growth [18] | growth [19] [%] |
| --- | --- | --- | --- | --- | --- | --- | --- | --- | --- | --- | --- | --- | --- | --- | --- | --- | --- | --- | --- |
| O=C(Nc1ccc(F)cc1)c1cc([N+](=O)[O-])ccc1O | 68.1% | 61.7% | 78.1% | 70.9% | 61.6% | 54.7% | 30% | 36.8% | 56.3% | 55.9% | 37% | 82.4% | 58.9% | 81.6% | 73.2% | 67.1% | 59.5% | 63.3% |  |
| COc1ccc(-c2nc3sccn3c2-c2ccnc(NCCCNS(=O)(=O)c3ccc(F)cc3)n2)cc1 | 2.92% (active) | 20% | 40.4% | 42.6% | 26.1% | 21.1% | -59.6% (active) | -34.4% (active) | 6.15% (active) | 11.5% | -0.52% (active) | 14.3% | 4.56% (active) | 52.9% | 2.12% (active) | 21.8% | 9.5% (active) | 6.65% (active) |  |
| COc1ccc(S(=O)(=O)Nc2cc(/C=C\c3cc(OC)c(OC)c(OC)c3)cc(OC)c2OC)cc1OC | 24.1% | 13.6% | -4.59% (active) | 40% | 23.1% | 34.3% | 23.7% | 37.3% | 48.2% | 52.5% | 36.6% | 45% | 40.7% | 73.4% | 45.1% | 24.4% | 9.18% (active) |  |  |
| CCn1c(=O)c2c(=O)c3c4c(oc3oc2c2ccccc21)C(=O)c1ccccc1C4=O | 79.6% | 63% | 120% | 90.2% | 57.7% | 42.4% | 67.4% | 64% | 32.4% | 107% | 79.9% | 87.2% | 81.8% | 112% | 79.6% | 72.6% | 2.47% (active) | -24.5% (active) |  |
| O=C1N=C(c2c(-c3[nH]c(=O)c4ccc(Br)cc4c3O)c(O)c3ccccc3c2O)C(=O)c2cc(Br)ccc21 | -36.3% (active) | 25.7% | -35.8% (active) | 4.13% (active) | -57.9% (active) | -60.5% (active) | -9.06% (active) | -48.9% (active) | -67.5% (active) | -47.8% (active) | -14.7% (active) | -75.4% (active) | -65% (active) | -39% (active) | -54% (active) | -72% (active) | 25.3% | 31% |  |
| O=C1c2ccccc2C(=O)c2c1oc1oc3c(c(=O)c21)c(=O)n(-c1ccccc1)c1ccccc31 | 66.6% | 84.2% | 31.8% | 27.9% | 21.1% | 34.2% | 17.7% | 13.2% | 43% | 39.4% | 23.1% | 97.7% | 49.2% | 64.2% | 28.5% | 69.2% | 17.8% | 16.1% |  |
| CCN(CC)c1cc(/C=C/c2ccc(OC)c(OC)c2)nc2cc(F)c(F)cc12 | 80.1% | 103% | -68.5% (active) | -33.1% (active) | -62.3% (active) | 65.6% | 93.3% | 10.4% | 25.9% | 98.2% | -58.2% (active) | 57% | 75.3% | -28.6% (active) | -50.9% (active) | 46.8% | 29.7% | 49.2% |  |
| O=C1c2ccccc2C(=O)c2c(N=Nc3sc(=O)[nH]c3S)cccc21 | 94% | 82.9% | 112% | 93.4% | 91.6% | 89.9% | 93.4% | 88.8% | 84.9% | 110% | 95.2% | 100% | 88.7% | 138% | 102% | 96.3% | 94.8% | 101% |  |
| CCOC(=O)CC(C#N)(CC(=O)OCC)C(=O)OCC | 99.4% | 125% | 89.7% | 111% | 94.8% | 89.2% | 98% | 97.7% | 103% | 98% | 106% | 95.1% | 96.1% | 139% | 107% | 99.5% | 102% | 109% |  |
| O=C(CNc1ccc(Cl)cc1)Nc1ccc(-c2nc3ccccc3s2)cc1 | -13.9% (active) | 47.9% | 60.1% | 63.6% | 26.3% | 85.3% | 25% | 30.1% | -41% (active) | 99.5% | 78.5% | 46.8% | 65% | 118% | 22.8% | 20.2% | 3.22% (active) | 4.4% (active) |  |
| COc1ccc(-c2nc3sccn3c2-c2ccnc(NCCCNS(=O)(=O)c3ccc(C)cc3)n2)cc1 | 16.8% | 18.4% | 77.4% | 71.7% | 45.1% | 31.5% | -5.18% (active) | 10.9% | 11% | 41.5% | 25.9% | 36.3% | 15.5% | 66% | 22.4% | 42.1% | 18.9% | 24.6% |  |
| COc1ccc(/C=C\c2cc(OC)c(OC)c(OC)c2)c(NS(=O)(=O)c2ccc(C(C)(C)C)cc2)c1O | 15.5% | 33% | 31.9% | 46.1% | 24.3% | 34.5% | -19.2% (active) | 39.1% | 17% | 53.7% | -2.03% (active) | 29.5% | 52.3% | 50.8% | 25.2% | 24.4% | 20.6% | 21.8% |  |
| CCN(C(=O)c1cc2ncccc2[nH]1)[C@H]1CCC[C@@H](NCc2cccc(F)c2)C1 | 100% | 105% | 88% | 98.7% | 107% | 102% | 96.3% | 98% | 94.8% | 103% | 105% | 95.3% | 74.3% | 92.6% | 102% | 101% | 128% | 95.9% |  |
| COc1ccc(S(=O)(=O)NCCNc2nccc(-c3c(-c4ccccc4)nc4sccn34)n2)cc1 | 19.4% | 25.4% | 21.8% | 39.3% | 32.7% | 23.1% | -80% (active) | 24.8% | 18.8% | 31.3% | 2.98% (active) | 27.5% | 18.6% | 47% | 10.3% | 18.3% | 22.8% |  |  |
| CCCC(C(=O)OCC)C(C)OC(=O)OCC (stereo not drawn) | 99.9% | 104% | 79% | 106% | 102% | 102% | 103% | 103% | 99.1% | 107% | 94.7% | 101% | 80.1% | 98% | 107% | 96.3% |  | 89.8% | 118 |
| O=S(=O)(NCCCNc1nccc(-c2c(-c3ccc(O)cc3)nc3sccn23)n1)c1ccc(F)cc1 | 10% (active) | 7.73% (active) | 17.8% | 35.1% | 11.1% | 19.3% | -85.1% (active) | -1.06% (active) | -29.4% (active) | -6.84% (active) | -42.5% (active) | 10% | 9.16% (active) | 26.6% | -5.95% (active) | 11.6% | 8.07% (active) | 2.05% (active) |  |
| COc1ccc(S(=O)(=O)N2CCN(c3cc4c(cc3F)c(=O)c(C(=O)O)cn4C3CC3)CC2)c(OC)c1 | 97.2% | 113% | 85.7% | 89.5% | 102% | 99.1% | 82.6% | 84.4% | 61.7% | 101% | 105% | 90.7% | 53.2% | 96.8% | 94.9% | 81.8% | 86.5% |  |  |
